Assay results published in the antibiotic and cytotoxicity screens of Wong et al. (2023).
Out of some 39,000 compounds screened, about 3,300 (8.5%) were called active. This excerpt belongs to a sample that is enriched for actives.

system: HepG2; assay: cytotoxicity call (relative viability < 0.9); conditions: 10 µM

Compound | cytotoxicity call
CC(C)NC(=O)N(C)C[C@H]1Oc2ccc(NC(=O)c3ccncc3)cc2CC(=O)N([C@@H](C)CO)C[C@H]1C | inactive
C[C@@H](O)[C@@H](Nc1ncnc2ccccc12)C(=O)O | inactive
C[C@@H]1CN([C@@H](C)CO)C(=O)CCCn2nncc2CO[C@H]1CN(C)S(=O)(=O)c1ccc(-c2ccccc2)cc1 | inactive
C[C@@H]1CN([C@H](C)CO)C(=O)c2cc(NC(=O)Nc3ccc(C(F)(F)F)cc3)ccc2O[C@@H]1CN(C)Cc1ccc2c(c1)OCO2 | active
O=C(C[C@H]1CC[C@@H]2NC[C@@H](O)COC[C@H]2O1)NCCN1CCCCC1 | inactive
Nc1ncnc2nc[nH]c12 | inactive
COCC(=O)N(C)C[C@@H]1Oc2cc(C#Cc3ccccc3)ccc2S(=O)(=O)N([C@@H](C)CO)C[C@H]1C | inactive
C[C@@H]1CCCCO[C@H](CN(C)C(=O)NC2CCCCC2)[C@H](C)CN([C@H](C)CO)C(=O)c2cc(NC(=O)Nc3ccc(C(F)(F)F)cc3)ccc2O1 | inactive
C[C@@H]1CCCCO[C@H](CN(C)Cc2ccccc2)[C@@H](C)CN([C@H](C)CO)C(=O)c2cc(NC(=O)c3ccccc3)ccc2O1 | inactive
C[C@H]1CN([C@@H](C)CO)C(=O)Cc2cc(NC(=O)NC3CCCCC3)ccc2O[C@H]1CN(C)Cc1ccc(-c2ccccc2)cc1 | inactive
C[C@@H]1CCCCO[C@H](CN(C)S(=O)(=O)c2ccc(F)cc2)[C@@H](C)CN([C@@H](C)CO)C(=O)c2cc(NS(=O)(=O)c3ccc(Cl)cc3)ccc2O1 | inactive
COc1ccc2c3c(n(c2c1)C)[C@@H](CO)N(C[C@]13CCN(CC1)C(=O)Nc1cccc(c1)F)S(=O)(=O)C | inactive
C[C@H](CO)N1C[C@H](C)[C@@H](CN(C)C(=O)Nc2ccc3c(c2)OCO3)OCCCC[C@H](C)Oc2ccc(NC(=O)c3ccccc3)cc2C1=O | inactive
Cc1ccc(S(=O)(=O)N(C)C[C@@H]2Oc3ccc(NS(C)(=O)=O)cc3C(=O)N([C@H](C)CO)C[C@@H]2C)cc1 | inactive
C[C@@H]1CN([C@H](C)CO)C(=O)c2cc(NS(C)(=O)=O)ccc2O[C@@H](C)CCCCO[C@@H]1CN(C)C(=O)c1ccncc1 | inactive
O=C(NCCn1ncc2c(=O)n(Cc3ccccc3)cnc21)c1ccc(S(=O)(=O)N2CCOCC2)cc1 | inactive
CO[C@@H]1[C@@H](O[C@@H]2O[C@H](C)[C@@H](O[C@H]3C[C@@](C)(O)[C@@H](O)[C@H](C)O3)[C@H](N(C)C)[C@H]2O)[C@@H](CC=O)C[C@@H](C)[C@@H](O[C@H]2CC[C@H](N(C)C)[C@@H](C)O2)/C=C/C=C/C[C@@H](C)OC(=O)C[C@H]1O | inactive

Compound | cytotoxicity call
Cc1cccc(C)c1OCC(C)N.Cl (stereo not drawn) | active
COc1ccc(S(=O)(=O)Nc2ccc3c(c2)C(=O)N([C@H](C)CO)C[C@@H](C)[C@H](CN(C)C(=O)Nc2ccc(C(F)(F)F)cc2)OCCCC[C@H](C)O3)cc1 | inactive
C[C@@H]1CN([C@@H](C)CO)S(=O)(=O)c2ccc(C#Cc3ccccc3F)cc2O[C@H]1CN(C)CC1CC1 | inactive
C[C@@H]1CN([C@H](C)CO)C(=O)c2cccc(NC(=O)Nc3ccc(C(F)(F)F)cc3)c2O[C@@H]1CN(C)C(=O)Nc1ccc(F)cc1 | inactive
C[C@@H]1CN([C@H](C)CO)C(=O)c2cc(NC(=O)Nc3cccc4ccccc34)ccc2O[C@@H](C)CCCCO[C@@H]1CN(C)CC1CCCCC1 | active
CCS(=O)(=O)N1CCO[C@]2(COCCN(c3cncnc3)C2)C1 | inactive
Cc1cccc(S(=O)(=O)N2C[C@@H](O)COC[C@H]3O[C@H](CC(=O)NCc4ccncn4)CC[C@@H]32)c1 | inactive
NC(=O)[C@H]1C[C@@H]2C=C[C@H]1C2 | inactive
C[C@H](CO)N1C[C@H](C)[C@H](CN(C)Cc2ccc(C(F)(F)F)cc2)Oc2ccc(NC(=O)Nc3ccc(C(F)(F)F)cc3)cc2CC1=O | active
Cc1cccc(C)c1NC(=O)C1CCCCN1C.Cl (stereo not drawn) | inactive
O=C(C[C@H]1C[C@@H]2c3cc(NC(=O)c4ccc5c(c4)OCO5)ccc3O[C@@H]2[C@@H](CO)O1)NCc1ccc(Oc2ccccc2)cc1 | active
Cc1noc(C)c1NC(=O)Nc1ccc2c(c1)C(=O)N([C@H](C)CO)C[C@H](C)[C@H](CN(C)Cc1ccc(C(F)(F)F)cc1)O2 | inactive
C[C@@H]1CCCCO[C@H](CN(C)Cc2ccc(Cl)c(Cl)c2)[C@@H](C)CN([C@H](C)CO)C(=O)c2cc(NC(=O)Nc3ccccc3)ccc2O1 | inactive
COc1ccc(NC(=O)Nc2ccc3c(c2)C(=O)N([C@H](C)CO)C[C@@H](C)[C@H](CN(C)S(=O)(=O)c2ccccc2)OCCCC[C@H](C)O3)cc1 | active
C[C@H]1CN([C@@H](C)CO)C(=O)c2cccc(NS(=O)(=O)c3ccc(Cl)cc3)c2O[C@@H]1CN(C)C(=O)Nc1cccc2ccccc12 | inactive
Cl.N=C(N)n1cccn1 | inactive
